Screens as filed in PubChem BioAssay.
nsP2pro inh – inhibitors of chikungunya virus nsP2 protease. Q8JUX6. FRET peptide cleavage, nsP2pro, fluorescence 1 h. Potency, µM (titrated, usually from 24.9 µM), for inactives: at the top dose activity change, negative = inhibition, usual class: inhibitors. 1.1% of 31,000 active. AID 1964107; note: nearly all actives have a fitted effect of over 60% in size
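Enzyme 150 nM, substrate 2.5 uM (both final); Tris-HCl 10 mM pH 8.0 + 0.01% Tween 20; cpd up to 25 uM, 7 pts; 15 min preinc., 1 h RT; fluorescence ex 525/em 598.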
CHIKV nsP2 cell – secondary cell-based test for CHIKV nsP2 protease inhibitors | shares compounds with nsP2pro inh | cell-based CHIKV nsP2 protease reporter assay | Potency, µM (highest dose often 51.1 µM), for the others: top-dose activity change, negative = inhibition, usual class: inhibitors | 10% of 450 active; note: nearly all actives have a fitted effect of over 70% in size
NSP2 full ctr – full-length CHIKV NSP2 protease inhibition, selectivity. Potency, µM (series often up to 50.7 µM), inactives show at the top dose activity change, negative = inhibition, actives largely listed as inhibitors. Full-length CHIKV NSP2 protease enzymatic counterscreen. 39% of 410 active. shares compounds with nsP2pro inh; note: nearly all actives have a fitted effect of over 65% in size
Furin counter – selectivity counter-screen for CHIKV nsP2 protease inhibitors: human furin | 6% of 410 active | Recombinant human furin enzymatic counterscreen, fluorogenic substrate | shares compounds with nsP2pro inh | Potency, µM (highest dose often 50.6 µM), without a hit: at the highest dose activity change, negative = inhibition, hits mostly inhibitors
Target sequence (P09958 whole entry, looked up): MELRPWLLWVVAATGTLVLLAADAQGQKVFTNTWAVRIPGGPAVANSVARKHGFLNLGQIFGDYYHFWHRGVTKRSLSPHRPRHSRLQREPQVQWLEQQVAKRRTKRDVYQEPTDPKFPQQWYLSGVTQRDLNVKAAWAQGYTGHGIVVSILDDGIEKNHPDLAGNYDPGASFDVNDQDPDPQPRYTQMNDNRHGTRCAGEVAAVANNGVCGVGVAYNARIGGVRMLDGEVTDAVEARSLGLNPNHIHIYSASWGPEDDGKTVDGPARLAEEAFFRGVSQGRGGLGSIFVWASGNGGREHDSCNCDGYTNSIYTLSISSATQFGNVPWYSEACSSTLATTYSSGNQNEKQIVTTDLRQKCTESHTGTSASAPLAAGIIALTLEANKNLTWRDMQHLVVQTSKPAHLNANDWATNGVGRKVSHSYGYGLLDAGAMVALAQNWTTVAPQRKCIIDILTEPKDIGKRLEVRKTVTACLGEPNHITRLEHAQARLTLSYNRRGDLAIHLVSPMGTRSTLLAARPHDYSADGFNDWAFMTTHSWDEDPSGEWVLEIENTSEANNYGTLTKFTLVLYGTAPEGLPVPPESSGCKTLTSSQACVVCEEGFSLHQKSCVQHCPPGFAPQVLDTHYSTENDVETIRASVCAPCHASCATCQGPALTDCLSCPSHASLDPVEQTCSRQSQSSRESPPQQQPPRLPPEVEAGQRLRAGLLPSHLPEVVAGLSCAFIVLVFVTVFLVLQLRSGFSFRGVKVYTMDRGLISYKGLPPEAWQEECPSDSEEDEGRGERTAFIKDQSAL
NS23 peptide cs – blocks CHIKV nsP2 protease cleavage of endogenous NS2/3 peptide; AID 1964103; 34% of 410 active; Potency, µM (doses to about 51 µM), for inactives: at the highest dose activity change, negative = inhibition, actives largely listed as inhibitors; shares compounds with nsP2pro inh; Purified CHIKV nsP2 protease, endogenous NS2/3 peptide cleavage; note: nearly all actives have a fitted effect of over 55% in size
Papain cs – inhibits papain in a CHIKV nsP2 protease selectivity counterscreen; 5% of 410 active; Potency, µM (titrated, usually from 51 µM), without a hit: at the top dose activity change, negative = inhibition, hits mostly inhibitors; purified papain protease activity, enzymatic inhibition; shares compounds with nsP2pro inh
nsP2pro confirm – CHIKV nsP2 protease inhibition, confirmatory qHTS; Potency, µM (highest dose often 25.5 µM), inactives show top-dose activity change, negative = inhibition, actives largely listed as inhibitors; AID 1964105; shares compounds with nsP2pro inh; 43% of 410 active; CHIKV nsP2 protease enzymatic activity, qHTS; note: nearly all actives have a fitted effect of over 75% in size
HCV NS3 4A cs – HCV NS3/4A protease inhibition, counterscreen | Potency, µM (highest dose often 50.9 µM), hits mostly inhibitors | 20% of 410 active | shares compounds with nsP2pro inh | HCV NS3/4A protease biochemical counterscreen; note: nearly all actives have a fitted effect of over 55% in size
* = called active by the depositor; i = inactive; ? = inconclusive; [ ] = another dose, or the depositor's remark. The entries come from a sample that favours hits as a whole. Calls come from the whole dose curve. % is set by controls: 0 for no effect and ±100 for the full control effect; potency is the fitted concentration of half-maximal effect.

SMILES | nsP2pro inh | others
CC1(C)O[C@H]2CC(=O)OC[C@@]23C1=C(O)C(=O)[C@]1(C)C3CC[C@@]2(C)[C@H](c3ccoc3)OC(=O)[C@H]3O[C@]321 (stereo partly drawn) | ? | CHIKV nsP2 cell=0%[17.6 µM];NSP2 full ctr=-7%[17.3 µM];Furin counter=-3%[17.3 µM];NS23 peptide cs=i;Papain cs=-13%[17.2 µM];nsP2pro confirm=10%[8.62 µM];HCV NS3 4A cs=?
Oc1ccc(NCc2ccccc2OCc2ccccc2)cc1 | 3µM* | CHIKV nsP2 cell=12µM*;NSP2 full ctr=?;Furin counter=-8%;NS23 peptide cs=18µM*;Papain cs=-7%;nsP2pro confirm=?;HCV NS3 4A cs=21µM*
Cc1cccc(-c2noc(CNC(=O)c3ccco3)n2)c1 | -10%
CNC(=O)c1ccccc1Nc1nc(Nc2ccc3c(c2OC)CCC[C@H](N2CCN(CCO)CC2)C3)ncc1Cl | 84%
COc1ccccc1C(=O)Nc1nc(-c2ccccc2)cs1 | -6%
O=C(NCc1c(F)cc(F)cc1F)c1cn2c(c(O)c1=O)C(=O)N1C3CCC(C3)OC1C2 (stereo not drawn) | 38%
CO/N=C(\C(=O)N[C@@H]1C(=O)N2C(C(=O)O)=C(CSc3cnns3)CS[C@H]12)c1csc(N)n1 | -46%
CCOC(=O)c1ccc(NC(=O)CN2CCCCC2)cc1 | 9%
Cc1cccc(N2CCN(C(c3ccccc3)c3nnc(-c4ccccc4F)o3)CC2)c1C (stereo not drawn) | -3%
CCCCCCC(COC(=O)c1cccnc1)(COC(=O)c1cccnc1)COC(=O)c1cccnc1 | 3%
Cc1ccc(S(=O)(=O)c2cnc(SCC(=O)Nc3ccc4c(c3)OCCO4)[nH]c2=O)cc1Cl | 35%
CCOc1cc(CNc2ccc(O)cc2)ccc1OCc1ccc(Cl)cc1 | 10µM* | CHIKV nsP2 cell=13µM*;NSP2 full ctr=18µM*;Furin counter=-22%;NS23 peptide cs=?;Papain cs=-24%;nsP2pro confirm=-2%;HCV NS3 4A cs=?
CC(C)C(=O)N1Cc2ccccc2NC(=O)C12CCNC2 (stereo not drawn) | -8%[39.2 µM]
CCN1C(=O)Cc2cc(C(=O)NCc3c(C)cc(C)cc3C)ccc21 | -2%
COc1ccc(-n2cnc3cc(C(=O)N4CCCCC4)ccc32)cc1 | -52%
COc1ccc(OC)c(NC(=O)CN2C(=O)c3ccccc3Sc3ccc(C(=O)N4CCCC4)cc32)c1 | -5%
O=C(C1CCC1)N1CCC[C@H]1c1nc(-c2ccc(F)cc2)n[nH]1 | i
COc1ccc(CC(=O)N2C[C@@H]3C[C@H](C2)c2c(-c4ccc(NC(C)=O)cc4)ccc(=O)n2C3)cc1 | -5%
CCOC(=O)C(Cc1cccc(N2CCN([S+](=O)([O-])c3ccccc3Cl)CC2)c1)OC (stereo not drawn) | 2%
CCN(CC)C(=O)N1CCC(c2noc(COc3ccc(F)cc3)n2)C1 (stereo not drawn) | -8%
CCNC(=O)N[C@@H]1C=C[C@@H](c2c(C)nn(-c3ccc(F)cc3)c2C)C1 | 2%[39.2 µM]
C=C[C@H](/C=C\c1ccc(O)cc1)c1ccc(O)cc1 | 22%
Cc1cccc(N2CCN(c3ccc(NC(=O)c4ccccc4)cc3C(=O)O)CC2C)c1 (stereo not drawn) | ? | CHIKV nsP2 cell=9%;NSP2 full ctr=6.5µM*;Furin counter=?;NS23 peptide cs=16µM*;Papain cs=21%;nsP2pro confirm=8µM*;HCV NS3 4A cs=3.7µM*
